TIM10 inh: inhibits growth of TIM10 yeast strain | S. cerevisiae TIM10 strain growth, BacTiter-Glo luminescence, 24 h | inhibition, % at 10 µM | 330,000 compounds, 1.4% hits | AID 463195;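 active means inhibition of 40% or more at the single tested concentration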;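 further: wild-type TIM10 isogenic control strain grown at permissive 25 °C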
Yeast superoxide: caloric restriction mimetics inhibiting age-related superoxide in yeast; S. cerevisiae aged cells, superoxide DHE fluorescence; stronger effect = lower value; superoxide response (% of plate mean), % at 10 µM; 330,000 compounds, 0.18% hits;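 active means superoxide response under a set limit, about three screen SD below normal, cut at about 65% in these data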;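 further: yeast aged for seven days with compound at 30 °C before DHE staining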
tim10-1 inh: inhibits growth of tim10-1 mutant yeast. S. cerevisiae tim10-1 ts strain growth, BacTiter-Glo, 24 h. inhibition, % at 20 µM. 330,000 compounds, 2.2% hits;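 active means inhibition of at least 40%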;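 further: mutant grown at 25 °C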
NALP3 yeast inh: NALP3 inhibition in yeast | Yeast reconstituted NLRP3/ASC/caspase-1, beta-gal luminescence, 24 h | inhibition, % at 10 µM | 330,000 compounds, 0.39% hits;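 active means inhibition of 50% or more; inactive means inhibition below 50%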
tim23-1 inh: growth inhibitors of tim23-1 mutant yeast; S. cerevisiae tim23-1 growth, BacTiter-Glo luminescence, 24 h; inhibition, % at 20 µM; 330,000 compounds, 1.3% hits;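 active means growth inhibition of the mutant yeast at or above 50%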;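 further: temperature-sensitive mutant grown at 25 °C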
tim23-1 confirm: tim23-1 yeast growth inhibition, confirmed. shares compounds with tim23-1 inh. S. cerevisiae tim23-1 growth, BacTiter-Glo luminescence, 24 h. inhibition, % at 20 µM. 4,400 compounds, 83% hits. AID 463218;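 active means inhibition above about 39% in either of two replicate wells at 20 µM, limit read from the data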;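 further: temperature-sensitive tim23-1 mutant grown at 25 °C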
A number is an active result; – = inactive; · = no result given. The list is not random: actives were taken first. Their share in the collection is about 3.8%.

SMILES	TIM10 inh	Yeast superoxide	tim10-1 inh	NALP3 yeast inh	tim23-1 inh	tim23-1 confirm
C=C(C)C(O)Cc1c(OC)ccc(C(=O)/C=C/c2ccc(O)cc2)c1O (stereo unspecified)	–	–	–	–	54	42
Cc1occc1C(=O)N/N=C/C(Br)=C/c1ccccc1	–	–	–	–	54.6	75.4
CCCCC(=O)NC(c1ccccc1Cl)c1ccc2cccnc2c1O (stereo unspecified)	–	–	–	–	53	49
CC1=C(C(=O)N2CCOCC2)C(c2ccc(OC(F)F)cc2)NC(=S)N1c1ccccc1 (stereo unspecified)	–	–	–	–	–	·
O=C(Nc1ccc(Br)c(Cl)c1)c1ccco1	–	–	–	–	62	72
Cn1c(C=O)c(C#Cc2ccccc2)c2ccccc21	–	–	–	–	58.3	63.0
O=C(Nc1ccc(NC(=S)NC(=O)c2ccccc2F)cc1)c1cccs1	–	–	–	–	51	50
Cc1cc(C)c(OCC(=O)Nc2ccc(NC(=O)c3ccco3)cc2)c([N+](=O)[O-])c1	·	–	·	·	·	·
COc1cc(C(=O)Nc2c(C(=O)O)[nH]c3ccc(Br)cc23)cc(OC)c1OC	–	–	–	–	–	·
Brc1ccc(OCc2nnnn2-c2ccccc2)cc1	–	–	–	–	51.8	38.8
O=C(O)CCCCCN1C(=O)C(O)=C(C(=O)/C=C/c2ccccc2)C1c1ccccc1[N+](=O)[O-] (stereo unspecified)	–	–	–	–	–	·
OC(COc1cccc2ccccc12)CN1CCN(c2cccc(Cl)c2)CC1 (stereo unspecified)	–	–	–	–	69	–
CCSc1ccc([C@@H]2[C@H]3C(=O)N(CC)C(=O)[C@H]3[C@]3(C(=O)OC)CCCCN23)cc1	–	–	–	–	81	45
COCCNC(=O)c1c(N)n(/N=C/c2ccc(F)cc2)c2nc3ccccc3nc12	–	–	–	–	–	·
CC(C)C(=O)NCC(c1ccc2c(c1)OCO2)N1CCOCC1 (stereo unspecified)	–	–	–	–	–	·
CC(C(=O)NCC1CCCCC1)N1CCc2ccccc2C1 (stereo unspecified)	–	–	–	–	–	·
Cc1cccc(C(=O)Nc2scc(CC(C)C)c2C(=O)O)c1	–	–	–	–	–	·
O=C(Nc1ccc(-c2cn3c(n2)SCC3)cc1)c1ccco1	–	–	–	–	50.6	44.0
O=C(O)c1cccc(NS(=O)(=O)c2ccc(S(=O)(=O)N3CCOCC3)cc2)c1	–	·	–	–	–	·
C/C(=N\NC(=O)COc1ccc([N+](=O)[O-])cc1)C(C)(C)C	–	–	–	–	–	·
S=C(NC1CC1)N1CCCc2ccccc21	–	–	–	–	–	·
C/C(=N\Nc1cc(N2CCCCC2)nc(C)n1)c1ccc(Br)cc1	–	–	–	–	57	49
Cc1sc(NC(=O)c2ccco2)nc1-c1ccccc1	–	–	–	–	56	72
COc1ccc(C(=O)NC(=S)NCc2ccccc2)cc1OC	–	–	–	–	–	·
COc1ccccc1NC(=O)c1ccc2c(c1)N(CC(=O)NC(C)C)C(=O)C(C)(C)O2	–	–	–	–	–	·
SMILES	TIM10 inh	Yeast superoxide	tim10-1 inh	NALP3 yeast inh	tim23-1 inh	tim23-1 confirm
CCCC(=O)NC(c1ccccc1)c1ccc2cccnc2c1O (stereo unspecified)	–	–	–	–	58	60
O=C(On1c(-c2ccccc2)nc2ccccc2c1=O)c1ccco1	–	–	–	–	75.5	57.4
O=C(NC(=S)NCCc1ccccc1)c1ccccc1F	–	–	–	–	51	44
Cc1cc(C2CC(=O)Nc3ccccc3S2)c(C)s1 (stereo unspecified)	–	–	–	–	–	·
OC(COc1ccc(Cl)c2ccccc12)CN1CCN(c2ccccn2)CC1 (stereo unspecified)	–	–	–	–	63	–
O=C1C(=O)N(C/C=C/c2ccccc2)c2ccccc21	–	–	–	–	76	–
O=C(NC(=S)Nc1cccc(O)c1)C1CCCCC1	–	–	–	–	51	42
CC(C)CCN(C(=S)Nc1cccc(C(F)(F)F)c1)C(C)c1ccccn1 (stereo unspecified)	–	–	–	–	54	54
CC(=O)n1cc(N(C(=O)CCl)c2ccc(C)cc2)c2ccccc21	–	–	–	–	69	–
CC(C)[C@H](NC(=O)c1ccccc1)C(=O)OCC(=O)N1CCN(C(=O)c2ccco2)CC1	–	–	–	–	–	·
CCOc1ncccc1C(=O)Nc1ccc(C(=O)Nc2ccc(OC)cc2)cc1	–	–	–	–	–	·
O=C(Nc1cccc(NC(=O)c2ccc(-c3cccc(Br)c3)o2)c1)c1ccco1	–	–	–	–	60	43
COc1ccc(Cn2c(C(C)C)nc3sc4ccccc4c(=O)c3c2=O)cc1	–	–	–	–	62	55
CCCCCCCCCCCCCCCC(O)C(N)CO (stereo unspecified)	–	–	–	–	52	44
NS(=O)(=O)c1ccc(NNC(=O)c2ccc(Br)o2)c([N+](=O)[O-])c1	–	–	–	–	–	·
CCOC(=O)c1c(-c2ccccc2)oc2ccc(O)cc12	–	–	–	–	59	56
CCN(CC)c1ccc(N=CN2CCOCC2)cc1	–	–	–	–	–	·
Cc1ccc(/C=N/NC(=O)c2ccc(OC3CCCC3)cc2)o1	–	·	–	–	58	55
CC(C)c1ccc2nc(NC(=O)C3CC3)sc2c1	–	–	–	–	51.2	52.4
COc1ccccc1C(=O)NS(=O)(=O)c1ccc(C)cc1	–	–	–	–	–	·
S=C(NCc1ccccn1)Nc1ccc(Cl)c(Cl)c1	–	–	–	–	56	46
Cc1ccc(-n2c(SCC(=O)Nc3ccc(N4CCOCC4)cc3)nc3ccccc3c2=O)cc1	–	–	–	–	–	·
CCOC(=O)C1=C(COC(=O)c2cccc(NC(C)=O)c2)NC(=O)NC1C (stereo unspecified)	–	–	–	–	–	·
COc1ccc(OC)c(NC(=O)Nc2ccc(Cl)cc2)c1	–	–	–	–	69.5	66.7
C=C1SC(Nc2c(C)cccc2C)=NC12CCCCC2	–	–	–	–	50	44
SMILES	TIM10 inh	Yeast superoxide	tim10-1 inh	NALP3 yeast inh	tim23-1 inh	tim23-1 confirm
O=C(CCCOc1ccc(Cl)cc1Cl)N/N=C\C1CCCCC1	–	–	–	–	–	·
COc1ccccc1N1C(=O)[C@@H]2[C@H](C1=O)[C@H](C(=O)c1ccc(OC(C)=O)cc1)N1N=CC=C[C@@H]21	–	–	–	–	–	·
CCOC(=O)c1c(NC(=O)CSc2nnnn2-c2ccc(OC)cc2)sc(C)c1C	–	–	–	–	50.2	81.7
Nc1c(C(=O)NCc2ccccc2)c2nc3ccccc3nc2n1CCCN1CCOCC1	–	–	–	–	–	·
COc1cccc(/C(C)=N/Nc2ccc(S(=O)(=O)N3CCCCC3)cn2)c1	–	–	–	–	51	44
c1ccc2cc(OCc3nc4ccccc4[nH]3)ccc2c1	–	–	–	–	52	–
S=c1[nH]nc(COc2ccc(Cl)cc2)n1-c1ccc(Cl)cc1	–	–	–	–	51.2	40.9

From PubChem BioAssay
